Reference: the supplement of paper PMC10849652
Targets with a hit are over-represented here; the source holds about 7,900 in all. About 0.6% of all pairs of compound and target were hits. Values without a mark were called inactive.

The targets below were run with NC1(c2ccc(-c3nc4ccn5c(=O)[nH]nc5c4cc3-c3ccccc3)cc2)CCC1 (assay: log2 fold change, soluble protein after heating vs DMSO (PISA); higher = thermal stabilisation; K562 cells, 10 uM, 30 min; active = over 0.2 and 3.5 SD of the protein, either way, in both replicates (recomputed)).
In short: (§1)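 K562 cells (2×10^6 cells/mL) were treated with 10 μM compound for 30 min, and aliquots were heated for 3 min over 48°C-58°C. Pooled aliquots were extracted in PBS with 0.5% NP-40 at 4°C, and the supernatant after 21,000xg for 90 min was measured by TMTpro 16plex LC-MS/MS with channel sums equalised. Reported thermal stability, relative to control samples and from duplicates, is a log2 fold change.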

UniProt O15460, sequence (O15460 whole entry, looked up): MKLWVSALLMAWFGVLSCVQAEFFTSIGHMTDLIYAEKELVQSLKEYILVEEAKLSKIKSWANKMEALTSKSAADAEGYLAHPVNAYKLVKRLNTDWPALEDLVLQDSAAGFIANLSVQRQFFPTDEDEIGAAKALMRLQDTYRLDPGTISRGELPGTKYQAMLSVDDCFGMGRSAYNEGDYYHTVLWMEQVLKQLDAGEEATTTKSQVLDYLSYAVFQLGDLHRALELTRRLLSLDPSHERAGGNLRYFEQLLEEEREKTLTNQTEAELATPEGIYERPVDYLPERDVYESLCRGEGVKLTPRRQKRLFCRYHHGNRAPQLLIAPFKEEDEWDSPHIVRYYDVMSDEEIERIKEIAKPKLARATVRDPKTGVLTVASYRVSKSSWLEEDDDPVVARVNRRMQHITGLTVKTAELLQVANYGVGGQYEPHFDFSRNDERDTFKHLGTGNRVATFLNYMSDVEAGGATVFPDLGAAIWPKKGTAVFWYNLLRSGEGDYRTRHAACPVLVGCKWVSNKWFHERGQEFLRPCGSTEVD
UniProt Q12769, sequence (Q12769 whole entry, looked up): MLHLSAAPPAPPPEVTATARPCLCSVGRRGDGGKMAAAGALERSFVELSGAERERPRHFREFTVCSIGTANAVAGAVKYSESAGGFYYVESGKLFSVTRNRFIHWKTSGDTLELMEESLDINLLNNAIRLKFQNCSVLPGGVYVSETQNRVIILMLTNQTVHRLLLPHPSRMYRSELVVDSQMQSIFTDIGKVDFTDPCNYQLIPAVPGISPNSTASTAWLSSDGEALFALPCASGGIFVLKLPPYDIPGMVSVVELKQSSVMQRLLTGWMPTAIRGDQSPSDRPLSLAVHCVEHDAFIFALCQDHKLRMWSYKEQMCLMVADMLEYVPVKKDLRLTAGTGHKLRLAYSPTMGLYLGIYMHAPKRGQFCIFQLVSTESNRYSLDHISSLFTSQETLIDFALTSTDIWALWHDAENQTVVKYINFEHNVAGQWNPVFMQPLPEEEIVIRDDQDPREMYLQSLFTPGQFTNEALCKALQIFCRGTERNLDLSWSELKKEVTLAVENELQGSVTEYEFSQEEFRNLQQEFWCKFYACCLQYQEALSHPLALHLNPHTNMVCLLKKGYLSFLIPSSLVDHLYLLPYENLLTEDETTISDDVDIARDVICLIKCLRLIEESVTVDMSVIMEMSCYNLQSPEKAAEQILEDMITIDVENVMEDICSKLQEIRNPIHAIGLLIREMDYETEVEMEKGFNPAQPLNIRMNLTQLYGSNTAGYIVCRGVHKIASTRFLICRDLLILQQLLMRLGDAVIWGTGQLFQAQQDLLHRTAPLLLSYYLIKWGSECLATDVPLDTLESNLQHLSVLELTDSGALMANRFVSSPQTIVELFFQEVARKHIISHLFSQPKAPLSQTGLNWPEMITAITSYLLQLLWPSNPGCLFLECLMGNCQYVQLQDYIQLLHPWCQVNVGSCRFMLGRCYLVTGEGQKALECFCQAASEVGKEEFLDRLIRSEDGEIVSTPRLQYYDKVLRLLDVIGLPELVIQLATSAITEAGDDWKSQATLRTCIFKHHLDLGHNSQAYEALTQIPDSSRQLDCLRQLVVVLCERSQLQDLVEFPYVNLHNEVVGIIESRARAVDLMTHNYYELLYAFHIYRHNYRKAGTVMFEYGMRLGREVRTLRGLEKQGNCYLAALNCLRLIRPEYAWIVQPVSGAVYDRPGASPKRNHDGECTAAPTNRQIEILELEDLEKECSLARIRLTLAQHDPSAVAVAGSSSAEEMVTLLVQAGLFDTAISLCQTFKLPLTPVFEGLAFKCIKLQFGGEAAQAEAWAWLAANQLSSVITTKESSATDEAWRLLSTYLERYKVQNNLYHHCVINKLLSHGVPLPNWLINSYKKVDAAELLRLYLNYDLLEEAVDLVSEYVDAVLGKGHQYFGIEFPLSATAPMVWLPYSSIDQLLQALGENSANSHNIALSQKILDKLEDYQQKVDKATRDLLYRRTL
UniProt Q15746, sequence (Q15746 whole entry, looked up): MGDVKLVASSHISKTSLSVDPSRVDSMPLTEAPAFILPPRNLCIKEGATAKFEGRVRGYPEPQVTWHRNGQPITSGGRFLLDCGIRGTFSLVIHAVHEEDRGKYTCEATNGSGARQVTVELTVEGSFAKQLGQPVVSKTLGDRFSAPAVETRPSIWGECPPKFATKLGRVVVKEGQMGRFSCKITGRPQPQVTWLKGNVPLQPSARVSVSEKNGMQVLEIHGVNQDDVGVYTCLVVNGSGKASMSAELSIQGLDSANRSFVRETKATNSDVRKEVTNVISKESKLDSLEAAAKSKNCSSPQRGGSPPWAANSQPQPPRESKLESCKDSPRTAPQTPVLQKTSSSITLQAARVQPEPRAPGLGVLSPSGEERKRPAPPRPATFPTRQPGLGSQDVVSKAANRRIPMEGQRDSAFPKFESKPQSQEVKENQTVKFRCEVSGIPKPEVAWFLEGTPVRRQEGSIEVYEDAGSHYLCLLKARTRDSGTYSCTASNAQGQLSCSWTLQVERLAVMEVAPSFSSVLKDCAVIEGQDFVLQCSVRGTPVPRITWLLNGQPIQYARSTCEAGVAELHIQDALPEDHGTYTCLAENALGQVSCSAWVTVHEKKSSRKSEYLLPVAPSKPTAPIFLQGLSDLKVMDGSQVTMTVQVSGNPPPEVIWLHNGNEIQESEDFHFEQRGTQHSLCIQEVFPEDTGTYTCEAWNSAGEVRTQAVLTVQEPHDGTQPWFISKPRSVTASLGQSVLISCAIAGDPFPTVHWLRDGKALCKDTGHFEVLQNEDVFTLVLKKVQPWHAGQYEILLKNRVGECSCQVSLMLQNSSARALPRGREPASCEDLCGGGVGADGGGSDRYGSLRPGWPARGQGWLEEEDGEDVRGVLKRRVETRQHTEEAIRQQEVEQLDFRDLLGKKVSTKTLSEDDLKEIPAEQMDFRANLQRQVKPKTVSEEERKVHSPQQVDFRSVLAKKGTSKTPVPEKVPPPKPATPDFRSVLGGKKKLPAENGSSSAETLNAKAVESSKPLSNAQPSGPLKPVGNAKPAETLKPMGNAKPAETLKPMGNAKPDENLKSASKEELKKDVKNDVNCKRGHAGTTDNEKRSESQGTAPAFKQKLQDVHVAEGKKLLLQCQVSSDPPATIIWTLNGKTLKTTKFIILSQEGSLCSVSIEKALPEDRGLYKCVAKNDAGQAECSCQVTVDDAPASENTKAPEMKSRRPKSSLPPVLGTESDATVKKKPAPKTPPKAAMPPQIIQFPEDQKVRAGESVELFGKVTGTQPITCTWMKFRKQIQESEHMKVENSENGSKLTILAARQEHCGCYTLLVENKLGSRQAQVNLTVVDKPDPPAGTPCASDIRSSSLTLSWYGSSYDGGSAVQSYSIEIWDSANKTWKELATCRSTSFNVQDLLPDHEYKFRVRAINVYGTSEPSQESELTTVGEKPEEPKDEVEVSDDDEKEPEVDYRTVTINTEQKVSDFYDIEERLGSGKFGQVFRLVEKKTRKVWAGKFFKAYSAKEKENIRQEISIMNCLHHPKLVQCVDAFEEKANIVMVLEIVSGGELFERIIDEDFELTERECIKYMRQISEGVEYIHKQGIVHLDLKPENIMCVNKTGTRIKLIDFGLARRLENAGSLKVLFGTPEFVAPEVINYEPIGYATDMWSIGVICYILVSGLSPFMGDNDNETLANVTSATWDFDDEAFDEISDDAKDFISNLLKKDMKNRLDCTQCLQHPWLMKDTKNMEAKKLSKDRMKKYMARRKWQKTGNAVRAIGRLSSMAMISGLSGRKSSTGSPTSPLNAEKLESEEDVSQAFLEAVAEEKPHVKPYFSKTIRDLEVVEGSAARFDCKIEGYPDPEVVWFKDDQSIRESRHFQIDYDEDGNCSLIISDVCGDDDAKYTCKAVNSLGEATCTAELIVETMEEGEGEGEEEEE
UniProt O43847, sequence (O43847 whole entry, looked up): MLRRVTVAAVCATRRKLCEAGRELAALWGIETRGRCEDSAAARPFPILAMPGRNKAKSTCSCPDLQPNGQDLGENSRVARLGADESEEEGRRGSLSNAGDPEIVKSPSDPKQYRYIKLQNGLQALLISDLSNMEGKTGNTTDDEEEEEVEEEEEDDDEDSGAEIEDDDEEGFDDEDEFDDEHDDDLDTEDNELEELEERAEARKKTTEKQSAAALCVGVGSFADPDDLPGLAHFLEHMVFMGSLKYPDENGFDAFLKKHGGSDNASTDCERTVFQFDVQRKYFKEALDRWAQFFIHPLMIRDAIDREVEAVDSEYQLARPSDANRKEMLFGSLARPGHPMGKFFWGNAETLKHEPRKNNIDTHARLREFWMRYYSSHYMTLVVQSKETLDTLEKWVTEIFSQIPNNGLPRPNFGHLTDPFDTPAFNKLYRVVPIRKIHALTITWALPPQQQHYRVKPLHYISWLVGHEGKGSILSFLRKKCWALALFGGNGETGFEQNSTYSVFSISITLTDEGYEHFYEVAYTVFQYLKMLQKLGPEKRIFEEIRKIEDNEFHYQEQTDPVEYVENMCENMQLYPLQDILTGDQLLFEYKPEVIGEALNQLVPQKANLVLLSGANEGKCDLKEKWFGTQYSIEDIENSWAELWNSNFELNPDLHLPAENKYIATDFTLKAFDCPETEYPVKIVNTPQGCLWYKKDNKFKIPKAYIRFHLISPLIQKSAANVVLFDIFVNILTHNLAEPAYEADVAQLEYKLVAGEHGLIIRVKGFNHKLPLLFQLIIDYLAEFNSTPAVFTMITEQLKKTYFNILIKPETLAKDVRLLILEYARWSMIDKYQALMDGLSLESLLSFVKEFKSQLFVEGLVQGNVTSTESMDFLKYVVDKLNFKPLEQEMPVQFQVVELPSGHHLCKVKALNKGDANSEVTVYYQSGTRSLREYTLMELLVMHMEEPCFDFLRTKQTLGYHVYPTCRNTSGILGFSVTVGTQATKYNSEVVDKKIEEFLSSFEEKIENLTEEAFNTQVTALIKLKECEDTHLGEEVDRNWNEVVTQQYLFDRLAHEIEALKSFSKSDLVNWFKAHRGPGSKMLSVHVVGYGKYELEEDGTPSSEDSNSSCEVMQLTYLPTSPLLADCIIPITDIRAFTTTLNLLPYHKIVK
UniProt O75438, sequence (O75438 whole entry, looked up): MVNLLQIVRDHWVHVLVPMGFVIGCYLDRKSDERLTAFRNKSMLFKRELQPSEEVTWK

| Target | log2 fold change |
| --- | --- |
| NIPSNAP3B (UniProt Q9BS92) | -0.069 |
| NFYB (UniProt P25208) | -0.074 |
| MYLK (UniProt Q15746) | -0.064 |
| NAP1L1 (UniProt B7Z9C2) | 0.028 |
| NAGPA (UniProt Q9UK23) | 0.03 |
| NNMT (UniProt P40261) | -0.179 |
| NKAP (UniProt Q8N5F7) | 0.027 |
| MMADHC (UniProt Q9H3L0) | 0.014 |
| OGFOD2 (UniProt Q6N063) | -0.151 |
| OVCA2 (UniProt Q8WZ82) | 0.03 |
| NUP160 (UniProt Q12769) | -0.066 |
| NPM3 (UniProt O75607) | 0.216 |
| P4HA2 (UniProt O15460) | -0.129 |
| NA, A0A494C071 | -0.407 |
| MOB2 isoform 3 (UniProt Q70IA6) | -0.251 |
| MT-ND2 (UniProt P03891) | -0.128 |
| NRDC isoform 2 (UniProt O43847) | -0.057 |

| Target | log2 fold change |
| --- | --- |
| MRFAP1 (UniProt Q9Y605) | 0.021 |
| NCBP2AS2 (UniProt Q69YL0) | -0.312 |
| OAT (UniProt P04181) | -0.235 |
| MON1A (UniProt Q86VX9) | 0.001 |
| NDFIP1 (UniProt Q9BT67) | -0.029 |
| NME2P1 (UniProt O60361) | -0.124 |
| MOB3B (UniProt Q86TA1) | -0.288 |
| MYH16 (UniProt Q9H6N6) | -0.057 |
| ORC5 (UniProt O43913) | -0.253 |
| MSL1 (UniProt Q68DK7) | -0.024 |
| NDUFB1 (UniProt O75438) | -0.007 |
| NUMBL (UniProt Q9Y6R0) | -0.154 |
| NUP98 (UniProt P52948) | -0.025 |
| NECTIN2 isoform 2 (UniProt Q92692) | -0.194 |
| MRPS16 (UniProt Q9Y3D3) | -0.079 |
| MLX (UniProt Q9UH92) | -0.177 |
| OPHN1 (UniProt O60890) | -0.056 |

These targets were tested with NCC(=O)Nc1ccc(-n2nc(C(F)(F)F)cc2-c2ccc3c(ccc4ccccc43)c2)cc1 in the same assay as above.
In short: as §1

| Target | log2 fold change |
| --- | --- |
| NMU (UniProt P48645) | 0.132 |
| NIPSNAP3B (UniProt Q9BS92) | 0.053 |
| NFYB (UniProt P25208) | 0.069 |
| MYLK (UniProt Q15746) | -0.21 |
| NAP1L1 (UniProt B7Z9C2) | 0.064 |
| NNMT (UniProt P40261) | -0.037 |
| NKAP (UniProt Q8N5F7) | -0.028 |
| MMADHC (UniProt Q9H3L0) | 0.057 |
| OGFOD2 (UniProt Q6N063) | -0.012 |
| NUP160 (UniProt Q12769) | -0.062 |
| NPM3 (UniProt O75607) | 0.017 |
| P4HA2 (UniProt O15460) | 0.063 |
| NA, A0A494C071 | -0.153 |
| MT-ND2 (UniProt P03891) | 0.036 |
| NRDC isoform 2 (UniProt O43847) | -0.036 |
| MRFAP1 (UniProt Q9Y605) | -0.082 |

| Target | log2 fold change |
| --- | --- |
| NCBP2AS2 (UniProt Q69YL0) | -0.157 |
| OAT (UniProt P04181) | -0.058 |
| NDFIP1 (UniProt Q9BT67) | -0.249 |
| NME2P1 (UniProt O60361) | -0.306 |
| MOB3B (UniProt Q86TA1) | -0.021 |
| MYO19 (UniProt Q96H55) | 0.051 |
| MYH16 (UniProt Q9H6N6) | 0.051 |
| ORC5 (UniProt O43913) | -0.058 |
| MSL1 (UniProt Q68DK7) | -0.036 |
| NDUFB1 (UniProt O75438) | -0.134 |
| NUMBL (UniProt Q9Y6R0) | 0.002 |
| NELFCD (UniProt Q8IXH7) | -0.321 |
| MTFR1L (UniProt Q9H019) | -0.005 |
| NUP98 (UniProt P52948) | -0.076 |
| NECTIN2 isoform 2 (UniProt Q92692) | 0.031 |
| MRPS16 (UniProt Q9Y3D3) | -0.05 |

Each target was assayed with Nc1ccccc1NC(=O)c1ccc(CNC(=O)OCc2cccnc2)cc1 [entinostat] in the same assay as above.
In short: as §1

| Target | log2 fold change |
| --- | --- |
| NIPSNAP3B (UniProt Q9BS92) | -0.001 |
| NFYB (UniProt P25208) | -0.001 |
| MYLK (UniProt Q15746) | -0.081 |
| NAGPA (UniProt Q9UK23) | 0.04 |
| NNMT (UniProt P40261) | -0.056 |
| NUP160 (UniProt Q12769) | 0.008 |
| NPM3 (UniProt O75607) | -0.019 |
| P4HA2 (UniProt O15460) | -0.104 |
| NRDC isoform 2 (UniProt O43847) | 0.043 |
| NA, A0A2R8Y3M9 | -0.011 |
| MRFAP1 (UniProt Q9Y605) | 0.014 |
| NCBP2AS2 (UniProt Q69YL0) | -0.004 |
| OAT (UniProt P04181) | 0.029 |
| MON1A (UniProt Q86VX9) | -0.005 |
| NDFIP1 (UniProt Q9BT67) | -0.291 |
| NME2P1 (UniProt O60361) | -0.01 |
| MYH16 (UniProt Q9H6N6) | 0.289 |
| ORC5 (UniProt O43913) | -0.101 |
| MSL1 (UniProt Q68DK7) | 0.016 |
| NDUFB1 (UniProt O75438) | 0.055 |
| NUMBL (UniProt Q9Y6R0) | 0.01 |
| MTFR1L (UniProt Q9H019) | 0.069 |
| NUP98 (UniProt P52948) | 0 |
| NECTIN2 isoform 2 (UniProt Q92692) | -0.032 |
| MRPS16 (UniProt Q9Y3D3) | 0.075 |
| MLX (UniProt Q9UH92) | 0.005 |
| OPHN1 (UniProt O60890) | -0.084 |
